# Experimental data taken from ChEMBL document CHEMBL2218924, “A broad activity screen in support of a chemogenomic map for kinase signalling research and drug discovery” (Biochem J, 2013).
# Key:
# [1] = biological target: Insulin receptor (Homo sapiens) (UniProt P06213); conditions: at 10 µM
# [2] = biological target: Insulin receptor (Homo sapiens) (UniProt P06213); conditions: at 1 µM
# [3] = biological target: Insulin receptor (Homo sapiens) (UniProt P06213); conditions: at 10 µM; remark: listed apart in the source
# [4] = biological target: Interleukin-1 receptor-associated kinase 1 (Homo sapiens) (UniProt P51617); conditions: at 1 µM
# Sequence of Interleukin-1 receptor-associated kinase 1 (Homo sapiens) (P51617 whole entry, looked up): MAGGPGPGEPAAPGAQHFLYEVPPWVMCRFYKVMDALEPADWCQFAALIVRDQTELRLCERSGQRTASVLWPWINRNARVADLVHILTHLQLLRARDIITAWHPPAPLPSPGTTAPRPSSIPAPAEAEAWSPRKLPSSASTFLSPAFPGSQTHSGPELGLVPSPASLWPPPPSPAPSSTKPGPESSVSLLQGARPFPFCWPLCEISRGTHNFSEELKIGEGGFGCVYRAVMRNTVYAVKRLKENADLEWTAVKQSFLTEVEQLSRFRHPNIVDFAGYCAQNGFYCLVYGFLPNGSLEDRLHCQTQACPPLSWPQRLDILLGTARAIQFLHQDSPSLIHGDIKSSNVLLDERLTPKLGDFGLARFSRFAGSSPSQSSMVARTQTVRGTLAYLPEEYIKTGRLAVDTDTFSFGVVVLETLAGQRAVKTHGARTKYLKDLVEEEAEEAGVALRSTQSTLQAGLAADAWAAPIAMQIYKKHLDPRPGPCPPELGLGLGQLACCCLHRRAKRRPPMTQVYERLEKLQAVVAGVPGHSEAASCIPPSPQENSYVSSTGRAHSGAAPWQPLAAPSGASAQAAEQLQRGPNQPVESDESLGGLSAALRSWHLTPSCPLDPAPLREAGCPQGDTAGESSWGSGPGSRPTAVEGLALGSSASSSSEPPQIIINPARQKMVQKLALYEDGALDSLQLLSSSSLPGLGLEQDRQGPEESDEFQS
# [5] = biological target: Interleukin-1 receptor-associated kinase 1 (Homo sapiens) (UniProt P51617); conditions: at 10 µM
# [6] = biological target: T1, Interleukin-1 receptor-associated kinase 4 (Homo sapiens) (UniProt Q9NWZ3); conditions: at 1 µM
# T1 sequence (whole entry): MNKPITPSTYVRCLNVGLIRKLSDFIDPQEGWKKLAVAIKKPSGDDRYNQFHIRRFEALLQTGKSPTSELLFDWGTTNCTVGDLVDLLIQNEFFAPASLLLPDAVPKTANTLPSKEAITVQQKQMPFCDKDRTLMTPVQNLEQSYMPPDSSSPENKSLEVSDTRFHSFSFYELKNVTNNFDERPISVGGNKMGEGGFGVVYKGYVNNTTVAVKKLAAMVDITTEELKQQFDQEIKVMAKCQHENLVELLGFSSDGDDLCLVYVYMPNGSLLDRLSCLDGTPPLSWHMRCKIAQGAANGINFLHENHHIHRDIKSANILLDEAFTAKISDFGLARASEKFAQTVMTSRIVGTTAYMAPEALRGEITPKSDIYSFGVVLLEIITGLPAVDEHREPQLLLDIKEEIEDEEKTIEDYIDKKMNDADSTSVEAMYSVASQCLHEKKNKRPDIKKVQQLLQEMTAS
# [7] = biological target: T1, Interleukin-1 receptor-associated kinase 4 (Homo sapiens); conditions: at 10 µM
# [8] = biological target: Insulin receptor-related protein (Homo sapiens) (UniProt P14616); conditions: at 1 µM
# Sequence of Insulin receptor-related protein (Homo sapiens) (P14616 27-742 limits assumed): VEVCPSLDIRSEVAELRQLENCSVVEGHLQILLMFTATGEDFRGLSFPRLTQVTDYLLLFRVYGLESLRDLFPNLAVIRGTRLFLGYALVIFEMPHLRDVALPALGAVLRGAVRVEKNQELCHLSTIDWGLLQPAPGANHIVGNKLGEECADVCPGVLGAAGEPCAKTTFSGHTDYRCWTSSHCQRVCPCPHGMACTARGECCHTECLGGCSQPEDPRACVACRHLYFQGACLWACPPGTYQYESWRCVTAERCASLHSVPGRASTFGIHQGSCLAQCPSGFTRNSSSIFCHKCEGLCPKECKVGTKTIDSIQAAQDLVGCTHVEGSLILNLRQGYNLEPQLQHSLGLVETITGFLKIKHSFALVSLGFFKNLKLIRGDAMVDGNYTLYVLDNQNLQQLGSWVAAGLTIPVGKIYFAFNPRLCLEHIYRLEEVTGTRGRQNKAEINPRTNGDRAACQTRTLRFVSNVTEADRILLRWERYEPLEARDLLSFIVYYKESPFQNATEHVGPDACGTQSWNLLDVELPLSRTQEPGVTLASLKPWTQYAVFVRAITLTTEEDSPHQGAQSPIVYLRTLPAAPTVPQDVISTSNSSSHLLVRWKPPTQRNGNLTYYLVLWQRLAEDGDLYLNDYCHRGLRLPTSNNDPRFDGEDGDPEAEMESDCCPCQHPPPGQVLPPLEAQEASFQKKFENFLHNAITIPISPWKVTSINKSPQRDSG
# Sequence of Insulin receptor-related protein (Homo sapiens) (P14616 747-1297 limits assumed): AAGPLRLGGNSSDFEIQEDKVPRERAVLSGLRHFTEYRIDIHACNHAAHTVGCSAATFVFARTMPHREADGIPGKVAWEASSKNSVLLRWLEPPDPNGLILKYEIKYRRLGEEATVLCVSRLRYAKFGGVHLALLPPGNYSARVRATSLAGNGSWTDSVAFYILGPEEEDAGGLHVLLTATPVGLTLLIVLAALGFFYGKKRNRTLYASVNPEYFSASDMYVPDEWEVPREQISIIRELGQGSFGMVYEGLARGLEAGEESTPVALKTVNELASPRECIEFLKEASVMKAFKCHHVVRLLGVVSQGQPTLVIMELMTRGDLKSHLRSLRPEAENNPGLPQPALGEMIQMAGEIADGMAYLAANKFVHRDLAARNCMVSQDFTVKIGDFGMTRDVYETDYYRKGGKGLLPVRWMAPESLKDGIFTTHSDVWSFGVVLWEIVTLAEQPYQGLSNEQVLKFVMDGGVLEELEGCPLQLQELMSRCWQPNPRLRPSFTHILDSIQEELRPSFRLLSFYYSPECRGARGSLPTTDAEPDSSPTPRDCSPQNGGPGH
# [9] = biological target: Insulin receptor-related protein (Homo sapiens) (UniProt P14616); conditions: at 10 µM
# [10] = biological target: T2, Tyrosine-protein kinase ITK/TSK (Homo sapiens) (UniProt Q08881); conditions: at 1 µM
# T2 sequence (whole entry): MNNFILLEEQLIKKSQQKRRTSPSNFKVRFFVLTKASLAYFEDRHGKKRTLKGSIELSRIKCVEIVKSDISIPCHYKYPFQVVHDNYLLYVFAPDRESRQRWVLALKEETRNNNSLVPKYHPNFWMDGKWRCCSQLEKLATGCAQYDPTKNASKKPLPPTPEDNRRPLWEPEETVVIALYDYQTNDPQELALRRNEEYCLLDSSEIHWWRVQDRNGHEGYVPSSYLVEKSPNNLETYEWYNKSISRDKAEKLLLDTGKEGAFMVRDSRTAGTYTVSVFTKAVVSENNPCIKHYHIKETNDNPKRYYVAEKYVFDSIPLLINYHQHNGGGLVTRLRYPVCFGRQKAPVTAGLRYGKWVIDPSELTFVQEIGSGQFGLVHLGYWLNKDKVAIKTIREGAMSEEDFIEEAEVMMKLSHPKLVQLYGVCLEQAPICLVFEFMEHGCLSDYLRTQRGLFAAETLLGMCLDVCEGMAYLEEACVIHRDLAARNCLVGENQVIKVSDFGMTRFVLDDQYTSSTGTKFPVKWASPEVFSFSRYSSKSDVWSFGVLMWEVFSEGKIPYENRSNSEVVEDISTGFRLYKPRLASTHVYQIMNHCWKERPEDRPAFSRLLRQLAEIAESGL
# Sequence of Insulin receptor (Homo sapiens) (P06213 28-758 limits assumed): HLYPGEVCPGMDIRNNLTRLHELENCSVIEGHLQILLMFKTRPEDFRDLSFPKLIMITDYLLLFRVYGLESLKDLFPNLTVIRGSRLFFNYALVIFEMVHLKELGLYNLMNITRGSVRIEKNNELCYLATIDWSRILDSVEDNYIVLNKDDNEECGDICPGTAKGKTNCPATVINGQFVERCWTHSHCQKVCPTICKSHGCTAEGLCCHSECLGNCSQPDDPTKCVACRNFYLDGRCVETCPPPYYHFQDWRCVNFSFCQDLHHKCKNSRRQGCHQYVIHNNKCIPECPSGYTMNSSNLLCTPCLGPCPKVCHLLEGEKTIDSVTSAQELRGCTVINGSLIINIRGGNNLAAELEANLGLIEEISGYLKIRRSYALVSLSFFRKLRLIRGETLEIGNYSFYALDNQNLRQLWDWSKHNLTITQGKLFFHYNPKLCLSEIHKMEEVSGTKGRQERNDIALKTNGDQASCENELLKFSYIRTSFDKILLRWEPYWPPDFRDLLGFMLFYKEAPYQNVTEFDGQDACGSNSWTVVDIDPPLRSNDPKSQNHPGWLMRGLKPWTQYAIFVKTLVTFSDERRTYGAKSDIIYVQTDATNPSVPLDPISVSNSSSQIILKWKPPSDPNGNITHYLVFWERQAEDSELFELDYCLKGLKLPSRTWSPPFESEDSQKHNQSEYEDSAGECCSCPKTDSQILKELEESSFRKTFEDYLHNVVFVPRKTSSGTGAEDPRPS
# Sequence of Insulin receptor (Homo sapiens) (P06213 763-1382 limits assumed): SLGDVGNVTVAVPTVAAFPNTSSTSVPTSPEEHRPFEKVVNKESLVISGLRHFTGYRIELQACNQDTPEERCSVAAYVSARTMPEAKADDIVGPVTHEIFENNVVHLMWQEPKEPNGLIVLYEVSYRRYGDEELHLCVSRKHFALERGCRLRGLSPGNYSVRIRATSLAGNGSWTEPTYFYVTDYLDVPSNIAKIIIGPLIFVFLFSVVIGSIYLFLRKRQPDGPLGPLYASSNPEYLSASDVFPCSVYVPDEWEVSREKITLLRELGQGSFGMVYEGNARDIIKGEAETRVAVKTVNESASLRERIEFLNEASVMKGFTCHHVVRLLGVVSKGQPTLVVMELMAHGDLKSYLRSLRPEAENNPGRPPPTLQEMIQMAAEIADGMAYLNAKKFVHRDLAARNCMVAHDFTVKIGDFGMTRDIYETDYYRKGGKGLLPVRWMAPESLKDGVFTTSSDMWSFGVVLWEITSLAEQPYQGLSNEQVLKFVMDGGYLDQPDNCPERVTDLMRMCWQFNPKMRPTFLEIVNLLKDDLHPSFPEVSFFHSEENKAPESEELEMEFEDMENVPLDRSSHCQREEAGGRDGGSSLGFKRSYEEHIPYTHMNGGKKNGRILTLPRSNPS
Structure (SMILES),residual activity [1] [%],residual activity [2] [%],residual activity [3] [%],residual activity [4] [%],residual activity [5] [%],residual activity [6] [%],residual activity [7] [%],residual activity [8] [%],residual activity [9] [%],residual activity [10] [%]
O=C(Nc1cccc(Nc2nccc(Nc3cccc(C(F)(F)F)c3)n2)c1)C1CC1,12,86,97,81,82,50,44,13,1,96
Nc1n[nH]c2nnc(-c3c(-c4ccccc4)nn4ccccc34)cc12,25,89,44,95,104,66,64,88,23,96
O=[N+]([O-])c1ccc(-c2nc(-c3ccc(F)cc3)c(-c3ccncc3)[nH]2)cc1,109,105,95,107,108,104,97,124,98,108
Cc1ccc(S(=O)(=O)/C=C/C#N)cc1,91,99,95,102,109,97,92,119,106,103
c1ccc(-c2n[nH]c3c2oc2ccccc23)cc1,,,,96,98,91,68,141,73,98
COc1cc2ncnc(Nc3ccc(Oc4ccccc4)cc3)c2cc1OC,98,93,91,87,79,98,79,82,81,86
COc1cc2ncc(-c3ccccc3)nc2cc1OC,,,,,,,,137,80,
CCN(CC)C(=O)c1ccc(Nc2nc(OCC3CCCCC3)c3nc[nH]c3n2)cc1,143,47,7,,35,57,15,69,1,32
Oc1ccc(-c2nc(-c3ccc(F)cc3)c(-c3ccncc3)[nH]2)cc1,126,97,90,104,79,,88,,98,108
COc1ccc(OC)c2c(=S)c3ccccc3[nH]c12,103,101,89,101,102,86,68,106,103,98
O=C1NC(=O)c2cc(Nc3ccc(F)cc3)c(Nc3ccc(F)cc3)cc21,103,94,85,83,63,99,110,122,83,110
O=C1c2ccccc2-[n+]2ccc3c([nH]c4ccccc43)c21,93,101,86,106,,79,78,101,92,96
COc1cc2ncnc(Nc3ccc(O)c(Br)c3)c2cc1OC,76,95,91,40,10,44,17,102,75,89
O=C1NC(=O)c2c1c1c3ccccc3[nH]c1c1[nH]c3cc(Br)ccc3c21,88,103,95,106,107,92,76,97,84,102
COc1cccc(-c2cc(=O)c3ccccc3o2)c1N,94,96,92,98,96,109,94,106,91,108
O=C1Nc2ccccc2/C1=C1/Nc2ccccc2/C1=N\OCCC(O)CO (stereo not given),4,10,4,31,23,16,0,2,2,24
C[C@@H](N)[C@H]1CC[C@H](C(=O)Nc2ccncc2)CC1,109,104,97,100,98,101,95,103,101,106
O=C1Nc2ccc(Br)cc2/C1=C\c1cc2c([nH]1)CCCC2,79,,,,,82,77,114,63,
